From PubChem BioAssay
The source made the active and inactive calls.

Experiments:
[1] = tested on: Plasmodium falciparum Sir2 (PF13_0152, Sir2A); test: pfSir2 binders on small-molecule microarrays, primary screen, biochemical, small-molecule microarray, 635 nm fluorescence (AID 1098); details: small-molecule microarray binding, fluorescence 635 nm; higher = more signal;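 further: score merges spot fluorescence intensity with its signal-to-noise ratio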
[2] = small-molecule microarray binders of probe aDKK1, primary screen, biochemical, biotinylated probe, 635/667 nm fluorescence (AID 1099); details: higher = more signal;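 further: score merges 667nm spot fluorescence with signal to noise across triplicate slides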
[3] = small-molecule microarray binders of probe aCHRDL2, primary screen, biochemical, biotinylated probe, 635/667 nm fluorescence (AID 1100); details: higher = more signal
[4] = splicing luciferase reporter signal modulators, primary screen, spliceosome inhibition project, cell-based, HEK293, splice +/- reporter (AID 1101); details: luminescence, 24 h, higher = more signal, called active from +8 up or from −8 down;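 further: HEK293 cells carrying a splicing-competent luciferase reporter gene; test concentration not given here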
[5] = biological target: Fibroblast growth factor 10 (Homo sapiens) (UniProt O15520); test: FGF10 binders on small-molecule microarrays, primary screen, biochemical, small-molecule microarray, 635 nm fluorescence (AID 1102); details: FGF10 binding, fluorescence 635 nm, higher = more signal
Chain of Fibroblast growth factor 10 (Homo sapiens) (O15520 whole entry, looked up): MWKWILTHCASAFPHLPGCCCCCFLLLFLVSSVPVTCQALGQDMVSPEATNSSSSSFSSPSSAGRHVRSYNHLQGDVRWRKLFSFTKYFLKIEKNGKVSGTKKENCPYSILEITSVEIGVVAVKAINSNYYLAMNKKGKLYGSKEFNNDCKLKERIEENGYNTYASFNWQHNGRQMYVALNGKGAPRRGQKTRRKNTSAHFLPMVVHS

[6] = tested on: glycogen synthase kinase-3 (GSK3A per assay name; protocol says GSK3B); test: GSK3 binders on small-molecule microarrays, primary screen, biochemical, small-molecule microarray, 635 nm fluorescence, GSK3A (AID 1103); details: small-molecule microarray binding, fluorescence 635 nm; higher = more signal; further: the record names both GSK3A and GSK3B
[7] = biological target: Epidermal growth factor receptor (Homo sapiens) (UniProt P00533); test: EGFR binders on small-molecule microarrays, primary screen, biochemical, small-molecule microarray, 635 nm fluorescence (AID 1104); details: EGFR binding, higher = more signal;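 further: score merges 667 nm emission intensity with spot signal to noise over triplicate slides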
Chain of Epidermal growth factor receptor (Homo sapiens) (P00533 whole entry, looked up): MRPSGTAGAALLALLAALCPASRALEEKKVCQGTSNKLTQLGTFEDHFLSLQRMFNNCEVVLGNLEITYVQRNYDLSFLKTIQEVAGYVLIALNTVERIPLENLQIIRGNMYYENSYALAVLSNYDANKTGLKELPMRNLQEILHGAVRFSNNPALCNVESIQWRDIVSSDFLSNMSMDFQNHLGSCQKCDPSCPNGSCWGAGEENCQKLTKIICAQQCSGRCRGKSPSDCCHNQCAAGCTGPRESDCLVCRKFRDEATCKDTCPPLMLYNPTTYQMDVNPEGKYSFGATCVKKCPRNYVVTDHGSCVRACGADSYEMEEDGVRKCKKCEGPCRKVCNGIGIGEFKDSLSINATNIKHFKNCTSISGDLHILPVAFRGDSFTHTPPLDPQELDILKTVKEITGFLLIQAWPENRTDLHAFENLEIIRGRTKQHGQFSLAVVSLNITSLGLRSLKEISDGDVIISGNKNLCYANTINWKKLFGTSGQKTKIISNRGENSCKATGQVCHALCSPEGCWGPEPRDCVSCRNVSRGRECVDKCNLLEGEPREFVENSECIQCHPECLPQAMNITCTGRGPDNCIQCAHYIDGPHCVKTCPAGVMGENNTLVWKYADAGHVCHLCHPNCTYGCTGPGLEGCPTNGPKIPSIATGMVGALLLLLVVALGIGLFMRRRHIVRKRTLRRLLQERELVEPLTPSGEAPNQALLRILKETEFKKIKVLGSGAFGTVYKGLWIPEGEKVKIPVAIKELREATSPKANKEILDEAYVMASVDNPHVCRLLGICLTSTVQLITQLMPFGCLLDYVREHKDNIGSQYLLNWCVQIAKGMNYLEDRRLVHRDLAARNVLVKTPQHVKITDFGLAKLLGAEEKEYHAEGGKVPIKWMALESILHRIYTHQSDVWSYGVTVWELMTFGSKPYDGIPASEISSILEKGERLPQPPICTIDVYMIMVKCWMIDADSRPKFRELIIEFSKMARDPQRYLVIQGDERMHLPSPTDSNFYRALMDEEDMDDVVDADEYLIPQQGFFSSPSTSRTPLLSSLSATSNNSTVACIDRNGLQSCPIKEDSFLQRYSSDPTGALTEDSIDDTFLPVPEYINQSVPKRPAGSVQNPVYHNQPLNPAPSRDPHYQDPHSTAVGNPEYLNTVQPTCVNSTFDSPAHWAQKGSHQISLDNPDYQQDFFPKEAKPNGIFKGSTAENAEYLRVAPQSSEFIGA

[8] = biological target: Follistatin-related protein 3 (Homo sapiens) (UniProt O95633); test: FSTL3 binders on small-molecule microarrays, primary screen, biochemical, small-molecule microarray, 635 nm fluorescence (AID 1105); details: FSTL3 binding, higher = more signal;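 further: score merges emission near 667 nm and signal to noise per printed spot across three slides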
Chain of Follistatin-related protein 3 (Homo sapiens) (O95633 whole entry, looked up): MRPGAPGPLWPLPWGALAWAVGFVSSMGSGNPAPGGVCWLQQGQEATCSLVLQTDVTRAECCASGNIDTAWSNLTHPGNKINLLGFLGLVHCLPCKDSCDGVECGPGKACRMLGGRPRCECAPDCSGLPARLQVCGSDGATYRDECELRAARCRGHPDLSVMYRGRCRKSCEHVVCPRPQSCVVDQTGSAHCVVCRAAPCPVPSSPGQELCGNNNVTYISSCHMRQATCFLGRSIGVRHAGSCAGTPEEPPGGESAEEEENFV

[9] = biological target: Dickkopf-related protein 1 (Homo sapiens) (UniProt O94907); test: DKK1 binders on small-molecule microarrays, primary screen, biochemical, small-molecule microarray, 635 nm fluorescence scan (AID 1106); details: DKK1 binding, higher = more signal;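 further: score merges emission near 667 nm with signal to noise over three replicate slides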
Chain of Dickkopf-related protein 1 (Homo sapiens) (O94907 whole entry, looked up): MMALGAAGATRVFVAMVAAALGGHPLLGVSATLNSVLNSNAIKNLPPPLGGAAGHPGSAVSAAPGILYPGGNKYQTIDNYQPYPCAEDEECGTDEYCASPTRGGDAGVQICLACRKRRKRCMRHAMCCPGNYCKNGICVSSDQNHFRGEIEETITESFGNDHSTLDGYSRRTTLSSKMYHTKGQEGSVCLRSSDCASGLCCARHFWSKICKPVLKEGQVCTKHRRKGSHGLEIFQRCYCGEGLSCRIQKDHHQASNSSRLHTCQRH

[10] = tested on: Inhibin beta A chain (activin A); test: INHBA (activin A) binders on microarrays, primary screen, biochemical, small-molecule microarray, 635 nm fluorescence scan (AID 1107); details: small-molecule microarray binding, higher = more signal;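 further: mouse activin A protein probed at 4.33 µg/mL on printed slides; score merges bound-protein fluorescence near 667 nm with spot signal-to-noise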
[11] = tested on: Human papillomavirus type 1a protein E7 (residues 44-93); test: HPV1a E7 fragment binders on microarrays, primary screen, biochemical, small-molecule microarray, residues 44-93, 635 nm fluorescence (AID 1108); details: small-molecule microarray binding, fluorescence 635 nm; higher = more signal;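 further: E7 fragment applied at 1 µg/mL in TBST for 1 h at 4 C; score combines spot fluorescence with its signal to noise ratio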
[12] = modulators of HCV replicon luciferase signal, primary screen, HCV replication inhibitor project, Huh7 cells, luciferase reporter (AID 1109); details: 48 h, higher = more signal;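 further: huh7 hepatoma cells harbouring a luciferase neomycin HCV replicon reporter; luciferase luminescence as measure of HCV replicon replication; test concentration not given here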
[13] = biological target: Left-right determination factor 2 (Homo sapiens) (UniProt O00292); test: LEFTY2 binders on small-molecule microarrays, primary screen, biochemical, small-molecule microarray, 635 nm fluorescence scan (AID 1110); details: LEFTY2 binding, higher = more signal
Chain of Left-right determination factor 2 (Homo sapiens) (O00292 whole entry, looked up): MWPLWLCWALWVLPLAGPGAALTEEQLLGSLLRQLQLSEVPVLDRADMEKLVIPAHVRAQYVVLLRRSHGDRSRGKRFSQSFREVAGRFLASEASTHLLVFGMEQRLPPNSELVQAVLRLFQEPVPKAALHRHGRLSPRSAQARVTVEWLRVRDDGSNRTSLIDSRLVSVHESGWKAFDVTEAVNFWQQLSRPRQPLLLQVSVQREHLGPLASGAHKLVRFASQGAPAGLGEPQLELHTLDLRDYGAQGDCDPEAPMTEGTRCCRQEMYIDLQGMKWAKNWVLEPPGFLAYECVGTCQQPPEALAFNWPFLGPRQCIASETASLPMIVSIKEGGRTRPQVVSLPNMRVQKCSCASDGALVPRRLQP

[14] = biological target: Calmodulin-1 (Homo sapiens) (UniProt P0DP23); test: CALM1 binders on microarrays, EGTA buffer, profiling panel, biochemical, small-molecule microarray, Cy5-labelled CALM1 (AID 1111); details: Cy5-CALM1 binding fluorescence, higher = more signal;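 further: labelled calmodulin applied in Tris saline Tween buffer holding calcium plus EGTA and DTT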
[15] = biological target: Calmodulin-1 (Homo sapiens) (UniProt P0DP23); test: calcium-bound CALM1 binders on microarrays, profiling panel, artefact control for SMM control-protein annotation, biochemical, small-molecule microarray, Cy5-labelled CALM1, plus calcium (AID 1112); details: Cy5-CALM1 binding fluorescence, higher = more signal;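 further: score merges spot fluorescence with signal to noise from triplicate slides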
[16] = small-molecule microarray binders of probe aWnt5a, primary screen, biochemical, biotinylated probe, 635/667 nm fluorescence (AID 1113); details: higher = more signal;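 further: score merges 667 nm fluorescence intensity with signal-to-noise per printed feature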
[17] = small-molecule microarray binders of probe aShh, primary screen, biochemical, biotinylated probe, 635/667 nm fluorescence (AID 1114); details: higher = more signal;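 further: probe is biotin-labelled aShh protein from a stem cell growth factor screen; measures binding of labelled protein to compounds printed on the slide; score merges feature fluorescence at 667 nm with signal-to-noise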
[18] = small-molecule microarray binders of probe aNog, primary screen, biochemical, biotinylated probe, 635/667 nm fluorescence (AID 1115); details: higher = more signal;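 further: probe is biotinylated aNog protein used at 0.15 µg/mL for 1 h at 4 C; z-score combines 667 nm fluorescence of each spot with its signal to noise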
[19] = biological target: Torsin-1A-interacting protein 1 (Homo sapiens) (UniProt Q5JTV8); test: LAP1 binders from COS7 cell lysate, primary screen, small-molecule microarray, 635/667 nm fluorescence (AID 1116); details: COS7-hLAP1 lysate binding, 635 nm fluorescence, higher = more signal
Chain of Torsin-1A-interacting protein 1 (Homo sapiens) (Q5JTV8 whole entry, looked up): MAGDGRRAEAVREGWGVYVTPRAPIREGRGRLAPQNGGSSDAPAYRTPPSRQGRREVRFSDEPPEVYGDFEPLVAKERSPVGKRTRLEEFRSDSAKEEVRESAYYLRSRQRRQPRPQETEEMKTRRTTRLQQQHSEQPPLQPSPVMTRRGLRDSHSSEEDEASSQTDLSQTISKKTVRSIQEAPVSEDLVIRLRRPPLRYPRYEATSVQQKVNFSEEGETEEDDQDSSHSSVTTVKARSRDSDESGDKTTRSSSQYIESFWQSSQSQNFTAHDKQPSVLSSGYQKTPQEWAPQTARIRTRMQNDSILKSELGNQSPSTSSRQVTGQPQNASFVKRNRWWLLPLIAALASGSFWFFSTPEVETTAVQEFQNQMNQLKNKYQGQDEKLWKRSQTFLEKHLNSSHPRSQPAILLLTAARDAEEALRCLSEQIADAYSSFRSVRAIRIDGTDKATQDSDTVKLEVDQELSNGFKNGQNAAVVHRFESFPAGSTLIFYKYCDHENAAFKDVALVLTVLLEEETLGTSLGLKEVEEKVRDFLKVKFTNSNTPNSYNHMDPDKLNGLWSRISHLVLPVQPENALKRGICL

[20] = biological target: Alpha-bungarotoxin (Bungarus multicinctus) (UniProt P60615); test: alpha-bungarotoxin binders on microarray, profiling panel, artefact control for SMM control protein annotation, biochemical, small-molecule microarray, Alexa647 label, 635/667 nm fluorescence (AID 1117); details: alpha-BTX-A647 binding fluorescence, higher = more signal
Chain of Alpha-bungarotoxin (Bungarus multicinctus) (P60615 whole entry, looked up): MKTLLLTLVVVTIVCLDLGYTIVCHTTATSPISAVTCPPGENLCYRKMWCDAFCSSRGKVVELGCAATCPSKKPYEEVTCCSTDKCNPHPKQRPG

| SMILES | composite z-score [1] | composite z-score [2] | composite z-score [3] | z-score [4] | composite z-score [5] | composite z-score [6] | composite z-score [7] | composite z-score [8] | composite z-score [9] | composite z-score [10] | composite z-score [11] | z-score [12] | composite z-score [13] | composite z-score [14] | composite z-score [15] | composite z-score [16] | composite z-score [17] | composite z-score [18] | composite z-score [19] | composite z-score [20] |
| --- | --- | --- | --- | --- | --- | --- | --- | --- | --- | --- | --- | --- | --- | --- | --- | --- | --- | --- | --- | --- |
| O=C1OCC=C[C@H]2OC34C=CCN(c5ccc6ccccc6c5)C(=O)[C@H]3N(CCCCCO)C(=O)[C@@H]4[C@@H]12 (stereo not given in full) | 1.88 | 0.07 | 0.878 | -0.57 (inactive) | -1.17 | -1.55 | -1.44 | -1.56 | -1.41 | -0.255 | 0.203 | -0.078 | -2.05 | -0.402 | 0.239 | -0.098 | 0.151 | 0.244 | 1.35 | -0.0602 |
| CN1C=C(C(=O)OCCS(C)(=O)=O)C(C(=O)OCCS(C)(=O)=O)=CC(c2ccc(CO)cc2)=CC1c1cccs1 (stereo not given) | 0.76 | 0.162 | 0.102 | 0.497 (inactive) | 0.588 | 0.499 | 0.294 | 0.226 | -0.0496 | 1.47 | 0.229 | 0.19 | 0.0843 | -0.165 | -0.388 | -0.0405 | 0.0062 | 0.304 | 1.46 | 0.821 |
| COCCOC(=O)N1C(=O)[C@@]2(c3cc(C#CCCO)ccc31)[C@H](c1ccccc1OCCO)N1[C@H](c3ccccc3)[C@H](c3ccccc3)OC(=O)[C@H]1[C@@H]2C(=O)N1CCCCCCC1 | 1.69 | 2.28 | 1.36 | -0.532 (inactive) | 0.743 | 1.08 | 0.965 | 1.53 | 1.31 | 1.6 | 1.4 | -2.25 | 0.994 | 2.58 | 1.09 | 0.495 | 1.94 | 2.8 | 3.04 | 2.2 |
| [N-]=[N+]=Nc1ccccc1C[C@]1(C(=O)NCc2ccccc2)COC(c2ccc(OCCCO)cc2)=N1 | 1.26 | 0.187 | 0.869 | 0.439 (inactive) | 1.16 | 1.23 | -0.404 | 1.01 | -0.537 | 0.386 | 1.4 | -3.22 | -0.576 | 0.575 | 0.154 | 0.0004 | -0.167 | 0.919 | 1.42 | 1.04 |
| CN1C(=O)[C@@H]2[C@@H](CC(COc3ccccc3)=C([C@H](O)CCc3ccccc3)[C@@H]2CO)C1=O | -0.194 | -0.0537 | -0.317 | -0.165 (inactive) | -0.0903 | -0.621 | 0.218 | -0.0809 | 0.298 | 0.484 | -0.531 | -0.113 | 0.0752 | -0.548 | -0.343 | -0.243 | -0.304 | -0.398 | 0.0197 | -0.278 |
| CC(C)C[C@@H]1NC(=O)CNC(=O)[C@@]23C(=O)N[C@@H](Cc4ccccc4)C2[C@H](C)[C@@]2(C)O[C@H]2C3/C=C/C/C=C\CNC1=O (stereo not given in full) | 0.15 | -0.212 | -0.445 | 0.426 (inactive) | 0.569 | 1.15 | 0.366 | 1.04 | 0.568 | 1.25 | 1.39 | -0.275 | 0.6 | -0.263 | -0.825 | -0.147 | -0.388 | -0.177 | 0.625 | 0.985 |
| COc1ccc([Si](C)(C)[C@@H]2[C@@H](CCn3cc([C@H](O)c4ccccc4)nn3)O[C@]3(C(=O)N(c4ccccc4)c4ccccc43)[C@H]2C)cc1 | 0.548 | -0.016 | -0.142 | -1.18 (inactive) | 0.23 | -0.15 | -0.302 | 0.115 | 0.181 | 0.372 | -0.0404 | -3.76 | -0.184 | 0.052 | -0.336 | -0.096 | 0.413 | 0.383 | 0.0664 | 0.351 |
| COCCOC(=O)N1C(=O)[C@@]2(c3cc(C#CCNC(N)=O)ccc31)[C@H](c1ccc(O)cc1)N1[C@H](c3ccccc3)[C@H](c3ccccc3)OC(=O)[C@H]1[C@@H]2C(=O)N1CCN(c2ncccn2)CC1 | 1.55 | 0.607 | 0.762 | 0.41 (inactive) | 0.811 | 0.907 | 0.279 | 0.751 | 0.0805 | 0.311 | 0.855 | -1.3 | 0.315 | 2.03 | 0.762 | -0.219 | 1.78 | -0.48 | 1.82 | 1.52 |
| CCC(CC)C(O)C1C=CC2C(=O)N(c3ccccc3)C(=O)C2N1Nc1ccc([N+](=O)[O-])cc1 (stereo not given) | 0.629 | 1.02 | 0.638 | -0.16 (inactive) | 0.632 | 1.21 | 0.102 | 0.393 | -0.351 | 0.761 | 1.47 | -0.451 | -0.139 | 1.27 | 0.717 | 0.152 | 0.04 | 0.0323 | 0.0001 | 1.42 |
| CC(C)CNC(=O)[C@@H]1c2ccccc2C(=O)N(C2CCCCC2)[C@H]1c1ccc(CO)cc1 | 1.65 | 0.477 | 0.962 | -1.25 (inactive) | -0.0953 | 0.185 | -0.602 | -0.333 | -0.308 | 0.0986 | 0.0857 | -0.48 | -0.276 | 0.54 | 1.09 | -0.124 | -0.153 | 0.313 | 0.875 | -0.624 |
| C=CCNC(=O)[C@@H]1[C@H]2C(=O)O[C@H](c3ccccc3)[C@H](c3ccccc3)N2[C@H](c2ccc(O)cc2)[C@@]12C(=O)N(C(=O)OCCOC)c1ccc(C#CCCO)cc12 | 1.25 | 0.373 | 0.42 | -0.591 (inactive) | 1.37 | 1.04 | 0.683 | 1.12 | 0.921 | 0.616 | -0.472 | -0.118 | 0.863 | 0.355 | 0.349 | -0.0276 | -0.0011 | 0.565 | 0.394 | 2.29 |
